Experimental data published in PubChem BioAssay AID2685 (National Center for Advancing Translational Sciences (NCATS), 2010).
The whole screen tested about 320,000 compounds, of which about 2,100 (0.66%) were called active. About 53% were inconclusive and are not listed. The call rests on the fitted dose curve; in most records, active means well fitted inhibition curve with a large enough effect in the signal ratio, with a control signal flat (not every such curve was filed as active); inconclusive means small, poorly fitted or top-dose-only effect, or effect the other way, or a change in a side signal; inactive means flat fitted curve, though single readings scatter; the % refers to the signal ratio. The entries come from a sample that favours actives as a whole.

Assay: qHTS Assay for Lipid Storage Modulators in Drosophila S3 Cells;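 on cell number change: cells counted by Cell Tracker Red CMTPX staining in the red channel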; on lipid storage change, negative = inhibition: on the % scale 0 is the no-effect control and ±100 the full control effect
Details: BODIPY lipid droplet fluorescence, 18-24 h, cells fed with added oleic acid; cell number change: measured here: cell count max response; series mostly up to 46.1 µM; lipid storage change, negative = inhibition: at the top concentration
Method in brief: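 Drosophila S3 cells got compounds at several concentrations plus oleic acid (400 uM solution). Laser-scanning cytometry with 488 nm excitation read lipid droplets at 500-530 nm and cells at 575-640 nm. Percent activity was relative to 20 uM Triacsin C.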
Potency means the concentration at half of the fitted maximal effect.

Compound | lipid storage change, negative = inhibition | cell number change [%] | Potency | outcome
CC(=O)COc1ccc2c(-c3ccccc3)cc(=O)oc2c1C | 10.7% (inactive) | -1.68 |  | 
COc1ccc(CCNC(=O)C2CCN(c3nccc(C)n3)CC2)cc1 | 13.8% (inactive) | 5.66 |  | 
COc1ccc(NC(=O)Nc2ccc3c(c2)CCC3)c(OC)c1 | -7.77% (inactive) | 9.57 |  | 
CC(Cl)C(=O)c1ccc2c(c1)CCN2C(=O)C1CC1 (configuration not stated) | 4.02% (inactive) | -1.68 |  | 
Oc1ccc(N=Nc2ccc3ccccc3c2)cc1 | -12.4% (inactive) | -16.8 |  | 
Cc1cc(=O)oc2c(C)c(OC(C)C(=O)N3CC[C@@]4(O)CCCC[C@H]4C3)ccc12 (some centres not stated) |  | -0.971 | 0.731 µM (active) | 
Cc1ccccc1NC(=O)/C=C/c1cccs1 | -3.06% (inactive) | -15.7 |  | 
O=C(Nc1cccnc1)c1ccc2c(c1)C(=O)N(CC1CCCO1)C2=O (configuration not stated) | -113% (inactive) | 5.85 |  | 
COc1ccccc1CNC(=O)N1CCN(S(=O)(=O)c2ccc(Cl)cc2)CC1 |  | 1.35 | 0.13 µM (active) | 
CN1/C(=C/C=C(/C#N)C(N)=O)C(C)(C)c2ccccc21 | -1.55% (inactive) | 13.2 |  | 
CC1=CC(C)(C)N(C(=O)CSc2nnc(N)s2)c2cc(C)c(C)cc21 | 9.13% (inactive) | 6.05 |  | 
Cc1cc(SCC(=O)Nc2ncc(Cl)cc2Cl)nc2ccccc12 | -0.799% (inactive) | 19.1 |  | 
COc1cccc(-c2ccc(C#N)c(SCC(=O)NCc3ccco3)n2)c1 | -1.45% (inactive) | 0.401 |  | 
O=C(O)COc1ccc2oc3c(c2c1)CCCC3 |  | 21.3 |  | inactive
COc1ccc(NS(=O)(=O)c2cccc(C(=O)N3CCN(Cc4cc(OC)ccc4OC)CC3)c2)cc1 | -13.2% (inactive) | 1.47 |  | 
COc1ccc(C(c2sc3nc(C)nn3c2O)N2CCc3ccccc3C2)cc1 (configuration not stated) |  |  |  | inactive
OC1(c2ccccc2F)CCN(Cc2nnc(-c3ccccc3)o2)CC1 | 29.2% (inactive) | -15 |  | 
CC(C)(C)C(=O)N1CCN(c2ccc(NC(=O)c3ccc4c(c3)OCCO4)cc2)CC1 |  | -3.48 | 16.4 µM (active) | 
Cn1c(-c2ccccn2)[n+](C)c2ccccc21 | -16.5% (inactive) | 8.68 |  | 
CC(Oc1cc2oc(=O)c3c(c2cc1Cl)CCC3)C(=O)N1C[C@H]2C[C@@H](C1)c1cccc(=O)n1C2 (some centres not stated) |  | 18.9 |  | inactive
COC(=O)Nc1c(C(=O)OC)cc(OC)c(OC)c1OC |  | -8.23 | 16.4 µM (active) | 
COC(=O)COc1nsnc1N1CCOCC1 |  | 1.29 | 5.8 µM (active) | 
CCOC(=O)N1CCN(C(=O)COc2ccc(S(=O)(=O)NC(C)C)cc2)CC1 | 5.97% (inactive) | -5.69 |  | 
CC1NC2(C(=O)N(Cc3ccccc3)c3ccccc32)C2C(=O)N(c3ccccc3)C(=O)C12 (configuration not stated) |  |  |  | inactive

Compound | lipid storage change, negative = inhibition | cell number change [%] | Potency | outcome
NC(=O)c1ccc(N=Nc2c(O)c3ccccc3[nH]c2=O)cc1 | 5.32% (inactive) | 9.46 |  | 
COc1cccc2cc(C(=O)NCc3ccccc3Br)c(=O)oc12 | 9.42% (inactive) | 1.66 |  | 
COc1cccc(/C=C/C(=O)OCC(=O)Nc2cc(C(F)(F)F)ccc2Cl)c1 | 12.8% (inactive) | 1.22 |  | 
CC(Oc1ccccc1)c1nnc(N)s1 (configuration not stated) | -1.67% (inactive) | 14.9 |  | 
CCOc1ccccc1CNCc1ccc(C(=O)O)cc1 | 16% (inactive) | 10.5 |  | 
CSC1=NCCN1C(=O)c1c(F)cccc1F | 3% (inactive) | 10.5 |  | 
Cc1cc(C)c(Nc2ncnc(N)n2)c(C)c1 | 6.89% (inactive) | -1.29 |  | 
Nc1cc([N+](=O)[O-])ccc1Nc1ccc(O)cc1 | -0.588% (inactive) | -13.9 |  | 
COc1ccccc1Nc1nnc(SCC(=O)c2cc(C)n(CC3CCCO3)c2C)s1 (configuration not stated) | 26% (inactive) | 4.55 |  | 
CCNCc1cc(Br)c(OCC(=O)Nc2ccccc2)c(OC)c1 | 7.44% (inactive) | 1.4 |  | 
Cc1ccccc1NC(=O)c1ccc2ccccc2c1 | 5.74% (inactive) | 14.2 |  | 
N#C/C(=C\c1ccc(OCc2ccccc2)cc1)C(=O)Nc1ccc(C(=O)O)cc1 |  | 12.2 | 20.6 µM (active) | 
Cc1ccc2c(c1)N(S(=O)(=O)c1ccc3c(c1)NC(=O)CC(=O)N3)CCO2 | -11.8% (inactive) | 15 |  | 
O=C(CS(=O)c1ccccc1[N+](=O)[O-])Oc1ccc(Br)cc1 (configuration not stated) | 3.04% (inactive) | 2.35 |  | 
CN(C)S(=O)(=O)c1ccc(N2CCCC2)c(C(=O)Nc2ccccc2OC(F)F)c1 | 9.18% (inactive) | 29.4 |  | 
COC(=O)c1c(NC(=O)c2ccco2)sc2c1CCC2 | 0.361% (inactive) | 3.65 |  | 
O=C(COc1ccc2c3c(c(=O)oc2c1)CCC3)N1CCN(c2ccccc2)CC1 | 74.1% (inactive) | 28.4 |  | 
Cc1c(C)c2ccc(OCC(=O)N3CC[C@@]4(O)CCCC[C@H]4C3)cc2oc1=O | -15.4% (inactive) | 0.17 |  | 
Cc1c(NC(=O)Nc2ccc([N+](=O)[O-])cc2)c(=O)n(-c2ccccc2)n1C | -3.7% (inactive) | -0.0298 |  | 
CCc1ccccc1NC(=O)CN(c1ccc(OC)cc1OC)S(=O)(=O)c1ccccc1 |  | -14.4 | 2.91 µM (active) | 
Cc1ccc[n+](CC(=O)c2ccc(Br)cc2)c1 |  | 14.7 | 11.6 µM (active) | 
CCC(C)NC(=O)CN1C(=O)C(CC)Sc2ccccc21 (configuration not stated) | -2.81% (inactive) | -9.92 |  | 
COc1ccc(C2C(C#N)=C(N)OC3=C2C(=O)CC(C)(C)C3)cc1Cn1nc(C)c([N+](=O)[O-])c1C (configuration not stated) | 9.69% (inactive) | 4.05 |  | 
O=c1c(Cl)c(Cl)cnn1Cc1ccccc1Cl |  | -22.7 | 14.6 µM (active) | 

Compound | lipid storage change, negative = inhibition | cell number change [%] | Potency | outcome
CC(C)c1cccc(C2=CC(=O)C[C@H](c3ccc(F)cc3)C2)c1 | 9.98% (inactive) | -1.84 |  | 
O=C(O)c1cccc2c1C(=O)N(c1ccccc1)C2 | 7.94% (inactive) | -2.23 |  | 
O=C(NNc1c2ccccc2nc2ccccc12)c1ccc(O)cc1 |  | -16.9 | 16.4 µM (active) | 
COC(=O)c1cc(-c2ccc(Br)cc2)c2c(=O)n(C)c(=O)n(C)c2n1 |  | -16.2 | 20.6 µM (active) | 
COc1ccc(CCNC(=O)C2CC3Cn4c(nc5ccccc54)C3N2C)cc1 (configuration not stated) | 6.16% (inactive) | -10.7 |  | 
O=C1CN(C(=O)c2ccccc2F)C(c2ccc(F)cc2)c2cc(Br)ccc2N1 (configuration not stated) | -0.107% (inactive) | -12.8 |  | 
CNc1ccc(Oc2c(F)c(F)nc(F)c2F)cc1 |  | -27.7 |  | inactive
COc1ccc(NC(=O)CCN2CCCCC2)cc1 |  | -13.9 | 18.4 µM (active) | 
O=C(Nc1ccccc1)c1cccc(N2C(=O)C3C4C=CC(C5CC45)C3C2=O)c1 (configuration not stated) |  | -4.48 | 16.4 µM (active) | 
O=C(NCCCn1ccnc1)Nc1ccc(Cl)cc1 | 1.02% (inactive) | -5.93 |  | 
O=C(Nc1cccc(NC(=O)c2ccccc2[N+](=O)[O-])n1)c1ccccc1[N+](=O)[O-] | -1.54% (inactive) | -14.1 |  | 
COc1cc2oc3ccccc3c(=O)c2cc1OC | -12.2% (inactive) | -9.58 |  | 
CC(C)(C)c1ccc(C2(C)NC(=O)N(CC(=O)NCc3cccs3)C2=O)cc1 (configuration not stated) |  | 3.77 | 5.17 µM (active) | 
COC(=O)[C@@H]1C[C@@]2(O)[C@@H](O)[C@@H](O)[C@@H](O)C[C@H]2N1CC(c1ccccc1)c1ccccc1 | -0.438% (inactive) |  |  | 
CN(CCNC(=O)C1CCN(S(=O)(=O)c2cnc[nH]2)CC1)Cc1ccccc1 | -0.914% (inactive) | 11.4 |  | 
COc1ccc(CNC(=O)c2cccnc2Sc2ccc(C)c(C)c2)cc1 | 12.2% (inactive) | -8.63 |  | 
CC1(C(=O)NC2CCCCCC2)CCC(=O)N1Cc1ccc2c(c1)OCO2 (configuration not stated) | -10.3% (inactive) | -18.4 |  | 
O=C(CN1CC(=O)Nc2ccccc21)NCCc1ccc(Cl)cc1Cl | -1.77% (inactive) | -5.87 |  | 
CNc1cc(C)c(C#N)c2nc3ccccc3n12 |  | -18.9 |  | inactive
COc1ccc(CNC(=O)C/C(C)=N/NC(=O)C23CC4CC(CC(C4)C2)C3)cc1 | 3.76% (inactive) | 9.74 |  | 
O=C(NCc1cccnc1)C1CCN(c2ccc(S(=O)(=O)N3CCOCC3)cc2Cl)CC1 | -21.4% (inactive) | 0.843 |  | 
Cc1c(C)c2c(OCC(=O)NCc3ccco3)cc3c(c2oc1=O)CCC(C)(C)O3 |  | 6.15 |  | inactive
O=C(Cc1ccccc1)NC(NC(=S)Nc1cc(Cl)ccc1Cl)C(Cl)(Cl)Cl (configuration not stated) | 23.7% (inactive) | -5.82 |  | 
CCCCNCc1cc2ccccc2o1 | -15.4% (inactive) | -14.5 |  | 

Compound | lipid storage change, negative = inhibition | cell number change [%] | Potency | outcome
COc1cc(/C=C/C(=O)OCC(=O)c2c[nH]c3ccccc23)ccc1OC(F)F | -0.565% (inactive) | -14.2 |  | 
COc1ccccc1NC(=S)NCc1ccc(F)cc1 |  | -1.4 | 11.6 µM (active) | 
Cc1ccc(S(=O)(=O)N2CCN(C(=O)CSc3ccc(Cl)cc3)CC2)cc1 | -23.2% (inactive) | -6.45 |  | 
C[C@H](NC(=O)Nc1cccc(C(F)(F)F)c1)C(=O)O | 3.6% (inactive) | 14.7 |  | 
COc1cc(OC)cc(C(=O)NC(=S)NNC(=O)Cc2cccs2)c1 | 14.8% (inactive) | 0.453 |  | 
CC(=O)NNC(=O)CCn1c2c(c3ccccc31)CCCC2 | -7.9% (inactive) | 1.32 |  | 
O=C(NNC(=O)c1cccc(S(=O)(=O)N2CCN(c3ccccc3)CC2)c1)c1ccc(Cl)cc1 | 2.76% (inactive) | -1.16 |  | 
Cc1nn(C(C)C(=O)O)c(C)c1[N+](=O)[O-] (configuration not stated) |  | 3.58 |  | inactive
CC(=O)c1cccc(NCC(=O)Nc2cccc(S(=O)(=O)N3CCCCC3)c2)c1 | 24.6% (inactive) | 13.3 |  | 
COc1cccc(CNC(=O)CCCNS(=O)(=O)c2cccs2)c1 | -4.23% (inactive) | -2.45 |  | 
CN(C1CCCC1)C1CCN(C(=O)CNC(=O)/C=C/c2cccc(C(F)(F)F)c2)CC1 | -1.31% (inactive) | 8.56 |  | 
O=C(O)C1CC=CCC1C(=O)Nc1ccccc1 (configuration not stated) |  |  |  | inactive
O=C1Nc2ccccc2C1(O)Cc1ccccn1 (configuration not stated) | -6.05% (inactive) | -9.38 |  | 
CS(=O)(=O)c1ccccc1-c1nnc(NC(=O)c2ccc(S(=O)(=O)N3CCCC3)cc2)o1 |  |  |  | inactive [at 0.0737 µM]
CCCSc1nnc(CNS(=O)(=O)c2ccc(C)cc2)n1C | 2.69% (inactive) | -0.463 |  | 
COc1ccc(/C=N/NC(=O)CCn2nc(C)cc2C)cc1 | 13.7% (inactive) | 9.01 |  | 
COc1ccc(OCC(=O)NCCc2c[nH]c3ccccc23)cc1 | -6.71% (inactive) | -0.0954 |  | 
CCOc1ccc(NC(=O)C2CCCN(S(=O)(=O)c3ccc4[nH]c(=O)ccc4c3)C2)cc1 (configuration not stated) |  | 23.6 | 20.6 µM (active) | 
O=C(Nc1ccc2ccccc2c1)c1ccc(Cl)cc1Cl | 10.6% (inactive) | -1.02 |  | 
Cc1ccc(S(=O)(=O)N/N=C/c2ccc3nccnc3c2)cc1 | 9.08% (inactive) | -5.68 |  | 
O=C1CCCN1CCCNS(=O)(=O)c1ccc(Cl)c(C(=O)N2CCOCC2)c1 |  | -15.3 | 23.1 µM (active) | 
CC1CCN(C(=O)C2CCN(c3ncnc4c3nc3n4CCCCC3)CC2)CC1 |  | -15 | 3.66 µM (active) | 
COc1cc(CNc2ncn[nH]2)ccc1OCC(=O)NC(C)(C)C | 15.6% (inactive) | -0.636 |  | 
CC(C)CSc1nc2c(c(=O)[nH]c(=O)n2C)n1CCc1ccccc1 | 12.1% (inactive) | 0.065 |  | 
